Data taken from the supplement of paper PMC10849652.
Targets with a hit are over-represented here; the source holds about 8,800 in all. About 0.5% of all pairs of compound and target were hits.

Experiments:
Assay in all cases: log2 fold change, soluble protein after heating vs DMSO (PISA); higher = thermal stabilisation; K562 lysate, 10 uM; active = over 0.2 and 3.5 SD of the protein, either way, in both replicates (recomputed)
[1] = compound: Cc1cn(-c2cc(NC(=O)c3ccc(C)c(Nc4nccc(-c5cccnc5)n4)c3)cc(C(F)(F)F)c2)cn1 [nilotinib]
Procedure, shortened: (§1)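 Values give the log-two fold change in thermal stability against solvent controls, from duplicates. Crude K562 extract at 1 mg/mL protein, made by dounce homogenisation in PBS pH 7.4 with 1 mM MgCl2, was treated with 10 μM compound for 30 min. After 3 min heating across 48°C-58°C, aliquots were pooled, adjusted to 0.5% NP-40 at 4°C and centrifuged at 21,000xg for 90 min. The supernatant was measured by TMTpro 16plex LC-MS/MS with channel sums equalised.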

[2] = compound: Cc1nc(Nc2n[nH]c3c2CN(C(=O)N[C@H](CN(C)C)c2ccccc2)C3(C)C)c2sccc2n1
Procedure, shortened: as §1

[3] = compound: Cc1nc(Nc2ncc(C(=O)Nc3c(C)cccc3Cl)s2)cc(N2CCN(CCO)CC2)n1 [dasatinib]
Procedure, shortened: as §1

[4] = compound: Cc1ncc(-c2ccnc(Nc3ccc(S(C)(=O)=O)cc3)n2)n1C(C)C
Procedure, shortened: as §1

[5] = compound: Cn1cc(-c2ccc3c(c2)CCN3C(=O)Cc2cccc(C(F)(F)F)c2)c2c(N)ncnc21
Procedure, shortened: as §1

[6] = compound: Cn1cc(CNCC2CCN(c3ncc(C(=O)NO)cn3)CC2)c2ccccc21 [quisinostat]
Procedure, shortened: as §1

[7] = compound: Cn1cncc1[C@@](N)(c1ccc(Cl)cc1)c1ccc2c(c1)c(-c1cccc(Cl)c1)cc(=O)n2C [tipifarnib]
Procedure, shortened: as §1

[8] = compound: NC(=O)Nc1cc(-c2cccc(F)c2)sc1C(=O)N[C@H]1CCCNC1
Procedure, shortened: as §1

[9] = compound: NC(=O)c1cnc(N[C@@H]2CCCC[C@@H]2N)nc1Nc1cccc(-n2nccn2)c1
Procedure, shortened: as §1

[10] = compound: NC1(c2ccc(-c3nc4ccn5c(=O)[nH]nc5c4cc3-c3ccccc3)cc2)CCC1
Procedure, shortened: as §1

Measured: log2 fold change

NDUFA4 (UniProt O00483)
inactive: [1] 0.062 | [2] 0.058 | [3] 0.043 | [4] 0.16 | [5] -0.007 | [6] 0.104 | [7] 0.031 | [8] -0.065 | [9] 0.08 | [10] 0.019

NPLOC4 isoform 2 (UniProt Q8TAT6)
Sequence of UniProt Q8TAT6 (Q8TAT6 whole entry, looked up): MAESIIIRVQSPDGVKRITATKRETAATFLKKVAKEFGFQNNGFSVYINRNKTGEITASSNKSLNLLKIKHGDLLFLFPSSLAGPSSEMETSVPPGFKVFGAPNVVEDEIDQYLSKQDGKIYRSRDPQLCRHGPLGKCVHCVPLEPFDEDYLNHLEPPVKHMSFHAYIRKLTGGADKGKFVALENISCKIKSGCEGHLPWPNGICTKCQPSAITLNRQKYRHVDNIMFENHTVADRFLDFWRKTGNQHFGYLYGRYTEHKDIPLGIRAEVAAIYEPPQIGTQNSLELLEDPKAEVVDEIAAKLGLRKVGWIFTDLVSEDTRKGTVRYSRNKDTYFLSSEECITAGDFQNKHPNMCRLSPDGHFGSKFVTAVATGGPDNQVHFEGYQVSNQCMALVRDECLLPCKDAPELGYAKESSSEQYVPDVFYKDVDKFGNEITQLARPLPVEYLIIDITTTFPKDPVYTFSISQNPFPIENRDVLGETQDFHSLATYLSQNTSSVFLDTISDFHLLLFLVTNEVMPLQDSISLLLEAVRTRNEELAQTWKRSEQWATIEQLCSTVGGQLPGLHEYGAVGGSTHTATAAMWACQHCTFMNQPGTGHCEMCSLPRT
inactive: [1] -0.005 | [2] 0.007 | [3] 0.019 | [4] 0.007 | [5] 0.004 | [6] -0.037 | [7] 0 | [8] -0.006 | [9] 0.018 | [10] -0.023

OSBP2 (UniProt Q969R2)
Sequence of UniProt Q969R2 (Q969R2 whole entry, looked up): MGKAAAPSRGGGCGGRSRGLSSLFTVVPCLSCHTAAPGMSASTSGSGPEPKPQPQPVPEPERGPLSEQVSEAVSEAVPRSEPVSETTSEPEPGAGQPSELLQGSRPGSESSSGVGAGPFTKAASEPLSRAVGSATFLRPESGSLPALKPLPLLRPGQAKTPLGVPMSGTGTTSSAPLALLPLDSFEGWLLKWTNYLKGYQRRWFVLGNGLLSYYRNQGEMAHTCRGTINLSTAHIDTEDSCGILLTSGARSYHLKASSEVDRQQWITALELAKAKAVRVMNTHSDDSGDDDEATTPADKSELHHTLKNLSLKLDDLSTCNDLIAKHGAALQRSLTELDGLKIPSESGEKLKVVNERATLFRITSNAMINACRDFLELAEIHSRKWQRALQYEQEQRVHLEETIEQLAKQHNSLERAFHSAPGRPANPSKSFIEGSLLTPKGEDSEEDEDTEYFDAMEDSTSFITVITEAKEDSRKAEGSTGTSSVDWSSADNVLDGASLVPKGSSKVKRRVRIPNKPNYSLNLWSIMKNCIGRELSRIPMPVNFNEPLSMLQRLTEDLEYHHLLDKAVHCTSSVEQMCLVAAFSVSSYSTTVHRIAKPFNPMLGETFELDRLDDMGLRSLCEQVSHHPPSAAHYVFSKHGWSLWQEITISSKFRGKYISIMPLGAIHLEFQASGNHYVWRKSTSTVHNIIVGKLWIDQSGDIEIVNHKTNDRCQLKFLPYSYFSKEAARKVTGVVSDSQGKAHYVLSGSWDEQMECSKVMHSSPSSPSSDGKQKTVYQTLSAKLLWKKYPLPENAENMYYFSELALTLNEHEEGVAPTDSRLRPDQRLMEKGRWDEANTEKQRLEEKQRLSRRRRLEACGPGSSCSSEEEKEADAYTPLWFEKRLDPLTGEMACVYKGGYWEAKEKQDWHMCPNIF
inactive: [1] -0.053 | [2] -0.038 | [3] -0.089 | [4] -0.025 | [5] -0.002 | [6] -0.184 | [7] -0.053 | [8] 0.052 | [9] 0.075 | [10] 0.026

NR2F2 (UniProt P24468)
Sequence of UniProt P24468 (P24468 whole entry, looked up): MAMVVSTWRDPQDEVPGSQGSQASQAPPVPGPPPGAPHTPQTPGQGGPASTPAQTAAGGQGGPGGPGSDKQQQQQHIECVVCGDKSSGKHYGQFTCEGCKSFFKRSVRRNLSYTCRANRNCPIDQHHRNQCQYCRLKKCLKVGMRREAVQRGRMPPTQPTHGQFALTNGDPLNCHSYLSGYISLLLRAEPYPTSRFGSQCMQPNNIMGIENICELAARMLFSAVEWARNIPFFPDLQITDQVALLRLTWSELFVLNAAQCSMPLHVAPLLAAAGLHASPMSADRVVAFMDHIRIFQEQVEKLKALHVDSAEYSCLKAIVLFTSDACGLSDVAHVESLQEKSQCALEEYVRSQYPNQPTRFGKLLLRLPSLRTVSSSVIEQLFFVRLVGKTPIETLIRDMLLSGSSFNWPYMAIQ
inactive: [1] -0.063 | [2] 0.107 | [3] -0.027 | [4] -0.125 | [5] -0.006 | [6] -0.024 | [7] 0.034 | [8] 0.125 | [9] 0.024 | [10] 0.029

MRPS31 (UniProt Q92665)
inactive: [1] -0.005 | [2] -0.002 | [3] -0.034 | [4] 0.034 | [5] 0.002 | [6] -0.046 | [7] 0.015 | [8] 0.022 | [9] -0.026 | [10] -0.014

NUCB2 (UniProt P80303)
inactive: [1] -0.016 | [2] 0.015 | [3] 0.007 | [4] -0.019 | [5] -0.009 | [6] 0.016 | [7] 0.011 | [8] -0.003 | [9] -0.001 | [10] 0.014

OSGEP (UniProt Q9NPF4)
Sequence of UniProt Q9NPF4 (Q9NPF4 whole entry, looked up): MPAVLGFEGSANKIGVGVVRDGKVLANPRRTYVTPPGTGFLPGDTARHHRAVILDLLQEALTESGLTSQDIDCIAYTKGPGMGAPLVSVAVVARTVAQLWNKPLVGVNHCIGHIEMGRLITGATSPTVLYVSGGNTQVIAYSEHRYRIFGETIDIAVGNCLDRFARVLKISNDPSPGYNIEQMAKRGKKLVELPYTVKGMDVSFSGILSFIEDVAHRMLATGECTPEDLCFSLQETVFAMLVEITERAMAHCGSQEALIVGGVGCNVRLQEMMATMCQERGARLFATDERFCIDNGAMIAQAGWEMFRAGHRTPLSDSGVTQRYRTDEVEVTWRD
inactive: [1] -0.005 | [2] 0.008 | [3] 0.002 | [4] 0.018 | [5] 0.025 | [6] -0.006 | [7] 0.026 | [8] -0.012 | [9] -0.027 | [10] 0.03

MT-ND1 (UniProt P03886)
Sequence of UniProt P03886 (P03886 whole entry, looked up): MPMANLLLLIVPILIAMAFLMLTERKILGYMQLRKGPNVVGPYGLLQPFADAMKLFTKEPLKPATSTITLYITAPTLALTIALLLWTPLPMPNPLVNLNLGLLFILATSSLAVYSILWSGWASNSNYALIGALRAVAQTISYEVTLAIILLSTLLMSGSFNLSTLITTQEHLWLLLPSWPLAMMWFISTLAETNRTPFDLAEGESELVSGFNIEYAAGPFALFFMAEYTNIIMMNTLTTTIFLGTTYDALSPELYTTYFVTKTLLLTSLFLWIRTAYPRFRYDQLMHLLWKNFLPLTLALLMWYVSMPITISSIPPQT
inactive: [1] -0.054 | [2] 0.005 | [3] 0.018 | [4] -0.074 | [5] 0.035 | [6] -0.094 | [7] -0.125 | [8] 0.033 | [9] -0.024 | [10] -0.059

NUP133 (UniProt Q8WUM0)
inactive: [1] 0.023 | [2] -0.006 | [3] -0.026 | [4] 0.019 | [5] 0.056 | [6] -0.092 | [7] -0.039 | [8] 0.006 | [9] 0.005 | [10] -0.016

NNT (UniProt Q13423)
Sequence of UniProt Q13423 (Q13423 whole entry, looked up): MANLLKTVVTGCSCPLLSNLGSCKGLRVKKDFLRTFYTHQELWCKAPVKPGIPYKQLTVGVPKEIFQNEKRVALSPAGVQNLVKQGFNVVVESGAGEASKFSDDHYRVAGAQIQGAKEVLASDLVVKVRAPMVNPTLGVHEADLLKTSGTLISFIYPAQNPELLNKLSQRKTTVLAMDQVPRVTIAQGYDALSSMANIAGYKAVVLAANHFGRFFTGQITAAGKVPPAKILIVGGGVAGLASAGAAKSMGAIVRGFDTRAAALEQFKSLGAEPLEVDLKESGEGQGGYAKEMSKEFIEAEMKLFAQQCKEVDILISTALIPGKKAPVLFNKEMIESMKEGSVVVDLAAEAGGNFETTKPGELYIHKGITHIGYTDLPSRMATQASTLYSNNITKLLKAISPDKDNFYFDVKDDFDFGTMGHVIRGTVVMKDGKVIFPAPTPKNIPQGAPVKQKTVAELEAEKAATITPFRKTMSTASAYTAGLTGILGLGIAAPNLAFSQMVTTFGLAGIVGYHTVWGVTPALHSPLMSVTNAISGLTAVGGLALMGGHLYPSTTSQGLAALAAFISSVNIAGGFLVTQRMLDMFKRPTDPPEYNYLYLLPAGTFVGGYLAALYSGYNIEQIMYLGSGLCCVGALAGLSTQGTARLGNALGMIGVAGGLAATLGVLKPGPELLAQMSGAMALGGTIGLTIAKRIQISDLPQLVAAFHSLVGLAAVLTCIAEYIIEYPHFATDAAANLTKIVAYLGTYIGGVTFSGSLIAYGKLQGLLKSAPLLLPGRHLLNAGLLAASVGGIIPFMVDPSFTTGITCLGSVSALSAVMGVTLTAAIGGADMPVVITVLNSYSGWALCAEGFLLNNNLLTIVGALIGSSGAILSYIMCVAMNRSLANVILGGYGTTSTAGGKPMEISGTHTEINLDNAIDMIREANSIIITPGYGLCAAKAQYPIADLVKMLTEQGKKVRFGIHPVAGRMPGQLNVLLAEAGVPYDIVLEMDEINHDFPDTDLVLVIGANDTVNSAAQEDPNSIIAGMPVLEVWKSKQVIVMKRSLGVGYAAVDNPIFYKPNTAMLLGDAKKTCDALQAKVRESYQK
inactive: [1] -0.017 | [2] 0.001 | [3] 0.003 | [4] 0.002 | [5] 0.002 | [6] 0.01 | [7] 0.009 | [8] -0.021 | [9] 0.002 | [10] 0.001

OAT (UniProt P04181)
inactive: [1] 0.012 | [2] -0.038 | [3] -0.033 | [4] 0.003 | [5] -0.012 | [6] -0.002 | [7] 0.024 | [8] -0.01 | [9] 0.019 | [10] -0.018

MTFP1 (UniProt Q9UDX5)
Sequence of UniProt Q9UDX5 (Q9UDX5 whole entry, looked up): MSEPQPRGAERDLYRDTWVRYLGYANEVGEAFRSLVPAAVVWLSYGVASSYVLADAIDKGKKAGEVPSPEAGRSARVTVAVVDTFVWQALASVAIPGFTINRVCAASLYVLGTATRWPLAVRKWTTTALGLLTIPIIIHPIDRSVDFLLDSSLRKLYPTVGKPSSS
inactive: [1] 0.044 | [2] -0.021 | [3] 0.069 | [4] 0.043 | [5] 0.008 | [6] 0.133 | [7] -0.014 | [8] 0.02 | [9] -0.103 | [10] -0.004

PANK1 (UniProt Q8TE04)
Sequence of UniProt Q8TE04 (Q8TE04 whole entry, looked up): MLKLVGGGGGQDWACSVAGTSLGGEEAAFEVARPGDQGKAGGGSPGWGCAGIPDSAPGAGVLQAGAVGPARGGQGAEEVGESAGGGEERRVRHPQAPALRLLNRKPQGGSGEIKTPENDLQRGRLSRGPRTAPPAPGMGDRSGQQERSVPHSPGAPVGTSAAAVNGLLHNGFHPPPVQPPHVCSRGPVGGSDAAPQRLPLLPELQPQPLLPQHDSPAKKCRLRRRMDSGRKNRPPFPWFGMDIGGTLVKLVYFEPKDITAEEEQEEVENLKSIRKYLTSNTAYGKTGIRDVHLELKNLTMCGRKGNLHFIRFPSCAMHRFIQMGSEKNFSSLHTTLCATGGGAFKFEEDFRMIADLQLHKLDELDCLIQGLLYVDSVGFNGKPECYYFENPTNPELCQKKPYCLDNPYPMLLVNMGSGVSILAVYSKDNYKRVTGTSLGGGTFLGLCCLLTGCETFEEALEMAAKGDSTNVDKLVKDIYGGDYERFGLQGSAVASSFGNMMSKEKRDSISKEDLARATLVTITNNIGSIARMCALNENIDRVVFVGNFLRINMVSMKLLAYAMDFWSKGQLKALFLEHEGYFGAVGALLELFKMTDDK
inactive: [1] -0.005 | [2] 0.014 | [3] -0.028 | [4] -0.05 | [5] 0.053 | [6] -0.039 | [7] 0.079 | [8] 0.062 | [9] -0.007 | [10] 0.062

NMT1 (UniProt P30419)
Sequence of UniProt P30419 (P30419 whole entry, looked up): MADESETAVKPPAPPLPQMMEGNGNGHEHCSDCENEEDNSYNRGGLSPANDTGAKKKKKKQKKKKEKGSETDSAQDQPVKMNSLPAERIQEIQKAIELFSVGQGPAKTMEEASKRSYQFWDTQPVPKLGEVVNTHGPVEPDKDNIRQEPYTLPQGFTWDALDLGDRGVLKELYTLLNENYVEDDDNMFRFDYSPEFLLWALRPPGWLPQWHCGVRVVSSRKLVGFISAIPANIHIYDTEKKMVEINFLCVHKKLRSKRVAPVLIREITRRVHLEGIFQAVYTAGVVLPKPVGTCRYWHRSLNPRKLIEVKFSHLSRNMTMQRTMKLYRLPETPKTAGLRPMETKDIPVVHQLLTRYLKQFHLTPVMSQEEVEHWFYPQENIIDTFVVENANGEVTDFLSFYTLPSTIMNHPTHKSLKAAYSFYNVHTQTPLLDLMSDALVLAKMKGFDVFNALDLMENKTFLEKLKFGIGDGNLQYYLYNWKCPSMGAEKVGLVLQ
inactive: [1] -0.037 | [2] 0.044 | [3] 0.058 | [4] -0.016 | [5] -0.022 | [6] -0.065 | [7] 0.001 | [8] 0.007 | [9] -0.005 | [10] -0.057
